The text below walks through data of PubChem BioAssay AID2417 (National Center for Advancing Translational Sciences (NCATS), 2010).

Each structure is given as a SMILES string. The campaign covered roughly 140,000 compounds. About 4,300 (3.1%) were called active. Another 21% or so got no clear call; they are omitted. What follows is part of a selection rich in actives, with near analogues and random picks from the rest. Unmarked numbers belong to inactive results.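 Rule for the calls: active = readout at or below -70, meaning at least 70% loss of cells showing the perinucleolar compartment, a nuclear body marking cancer cells; inconclusive = readout between -30 and a set limit; inactive = the rest.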

The nature of this experiment: High Content Assay for Compounds that inhibit the Assembly of the Perinucleolar Compartment.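 Note: plate controls were DMSO wells for no effect and camptothecin positive control wells for full effect.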 Conditions: PC3M PTB-GFP, PNC prevalence imaging, 16 h; at 10 µM; active compounds read low. A digest of the protocol: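 Compounds are pinned in duplicate onto adhered PC3M cells stably expressing GFP-tagged PTB and incubated 16 h at 37 C. Cells are then fixed, nuclei stained with Hoechst, and PNC-positive cells counted.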
Consider `COc1ccc(OCC(=O)Nc2nnc(-c3ccco3)s2)cc1`, for which the activity change (PNC), negative = inhibition was -113% (active). Regarding `CN(C)CCNC(=O)Cc1ccc([N+](=O)[O-])cc1`, the activity change (PNC), negative = inhibition was 15.1%. The figure for `Cc1cc(=O)oc2ccc(OCC(=O)O)cc12` is 55.8%; for `C=CCn1c(N)cc(=O)nc1SCC(=O)Nc1cccc2ccccc12` it is 69%. Take `CCOc1cc(/C=N/NC(=O)OC)ccc1OCCSc1ccc(Cl)cc1`: the activity change (PNC), negative = inhibition was 45.6%. For `COc1ccc(COC(=O)N/N=C(\C)CC(=O)Nc2ccc(Cl)cc2)cc1` the value was 20.7%; for `COc1ccc(C/C(C)=N/NC(=O)c2ccncc2)cc1`, 36.6%; for `CC(=O)c1ccc(Oc2cc(C)nc(-n3nc(C)cc3C)n2)cc1`, -86.2% (active).

For `CCOC(=O)c1c(NC(=O)Cn2nc(C(F)(F)F)cc2C)sc2c1CCC2`, the activity change (PNC), negative = inhibition was 36.1%. For `N#CC1=C(N)N(c2ccccc2)C2=C(C(=O)CCC2)C1c1ccccc1` (stereo unspecified) the value was 5.97%; for `CONc1nc2nonc2nc1NOC`, 47%; for `CC1Cc2nc(SCC(=O)Nc3ccccc3F)n(C)c(=O)c2S1` (stereo unspecified), -100% (active). With `Cc1cc(Nc2ccccc2)nc(N)n1`, the activity change (PNC), negative = inhibition is -28.7%. For `CC1(C)CC(=O)C(N=Nc2ccc(S(=O)(=O)N3CCCCCC3)cc2)=C(O)C1` the value was 24.1%. `COc1cc2c(cc1OC)C(Nc1ccc(S(N)(=O)=O)cc1)=NC(C)(C)C2`: the activity change (PNC), negative = inhibition was -18.6%. In the case of `CN(C)/N=C/c1cc(Cl)cc([N+](=O)[O-])c1O`, the activity change (PNC), negative = inhibition is 3.04%. `O=CN1CCN(C2CC(=O)N(c3ccc4c(c3)OCO4)C2=O)CC1` (stereo unspecified): the activity change (PNC), negative = inhibition is -6.31%. The figure for `O=C(Nc1cc(C(F)(F)F)ccc1Cl)c1cc(C2CC2)on1` is -19.5%. As for `CCn1c(Cc2ccccc2)nnc1SCC(=O)Nc1ccccc1`, the activity change (PNC), negative = inhibition is -27.9%. For the molecule `O=C(CNCCO)NC12CC3CC(CC(C3)C1)C2`, the activity change (PNC), negative = inhibition is 20.6%. The figure for `Cc1cc(C)c(C2C3=C(Nc4c2c(C)nn4-c2ccccn2)c2ccccc2C3=O)c(C)c1` (stereo unspecified) is -28.9%. The figure for `CCc1nccn1S(=O)(=O)c1cccc([N+](=O)[O-])c1` is 10%; for `Cc1cccc(NC(=O)c2sc(-c3ccccc3)nc2-c2ccc([N+](=O)[O-])cc2)c1` it is -100% (active). Take `CC(NC(=O)COC(=O)C1CCN(S(=O)(=O)c2ccccc2C(F)(F)F)CC1)c1ccccc1` (stereo unspecified): the activity change (PNC), negative = inhibition is -108% (active). In the case of `Cc1nc(CNS(=O)(=O)c2ccc(Oc3ccccc3)cc2)cs1`, the activity change (PNC), negative = inhibition was -83.2% (active).

Consider `CCc1nnc(NC(=O)/C=C/c2ccc(C)o2)s1`, for which the activity change (PNC), negative = inhibition was 43.5%. Regarding `COc1ccc(N2C(=O)CC(SC(C)C)C2=O)cc1` (stereo unspecified), the activity change (PNC), negative = inhibition is 36.9%. For `COC(=O)c1sccc1NC(=O)COc1ccc(Cl)cc1`, the activity change (PNC), negative = inhibition is -3.53%. Take `O=C(CN1CCN(c2ncc(C(F)(F)F)cc2Cl)CC1)Nc1ccc2c(c1)OCO2`: the activity change (PNC), negative = inhibition is -86.4% (active).

On to `Cc1ccc(Nc2cc(C)nc3c(C)ccc([N+](=O)[O-])c23)cc1`, for which the activity change (PNC), negative = inhibition is 23%. For `COc1ccc(C(=O)NNS(=O)(=O)c2ccc(C)cc2)cc1` the value was -23.7%.
